# About 8,200 (2.3%) of roughly 360,000 compounds were called active. Rule as the data show it: active = inhibition above about 27%; inactive = the rest. What follows is part of a selection rich in actives, with near analogues and random picks from the rest.
# Target: Fructose-bisphosphate aldolase (Mycobacterium tuberculosis (strain ATCC 25618 / H37Rv)) (UniProt P9WQA3)
# Experiment: Mtb FBA enzyme inhibitors, primary screen, biochemical, fluorescence, strain H37Rv (AID 588726);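 also: 0% = vehicle and 100% = reference inhibitor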
# Conditions: purified M. tuberculosis FBA, fluorescence read-out, at 1 µM, active compounds read high
# Sequence of Fructose-bisphosphate aldolase (Mycobacterium tuberculosis (strain ATCC 25618 / H37Rv)) (P9WQA3 whole entry, looked up): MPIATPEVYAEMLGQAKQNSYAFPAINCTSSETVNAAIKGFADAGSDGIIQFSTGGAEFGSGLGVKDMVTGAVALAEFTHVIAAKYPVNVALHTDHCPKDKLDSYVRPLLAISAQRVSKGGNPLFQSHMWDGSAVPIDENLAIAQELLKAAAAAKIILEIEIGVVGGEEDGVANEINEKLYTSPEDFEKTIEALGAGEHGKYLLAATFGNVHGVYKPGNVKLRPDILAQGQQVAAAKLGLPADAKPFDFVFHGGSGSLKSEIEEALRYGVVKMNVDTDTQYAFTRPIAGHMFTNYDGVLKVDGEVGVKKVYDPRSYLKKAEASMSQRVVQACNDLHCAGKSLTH
row,Compound,inhibition
1,CCOc1c2ccc(C(=O)NCc3ccc4c(c3)OCO4)cc2nn1C,50.2% (active)
2,CCOc1ccc(C(CC(=O)O)NC(=O)C23CC4CC(CC(C4)C2)C3)cc1OC (centres undefined),-2.94% (inactive)
3,CC(C)(C)n1nnc(CCc2nnn(C(C)(C)C)n2)n1,2.81% (inactive)
4,O=c1ccc(-c2ccc(S(=O)(=O)Nc3ccccc3)o2)n[nH]1,2.01% (inactive)
5,CC(C)(C)OC(=O)Nc1ccc([C@@H](NC(=O)OC(C)(C)C)C(=O)OC(C)(C)C)cc1,-1.85% (inactive)
6,Cc1nn(Cc2ccccc2)c(C)c1CNC(=O)c1ccc(F)c(S(=O)(=O)N2CCOCC2)c1,0.09% (inactive)
7,COc1cc(-c2nnc(NC(=O)CS(=O)(=O)c3ccc(Cl)cc3)o2)cc(OC)c1OC,-1.58% (inactive)
8,Cc1ccc(S(=O)(=O)n2oc(=O)c(C3CCCCC3)c2N)cc1,-0.6% (inactive)
9,CC(C)N1C(=S)SC(C)(C)C1n1oc(=O)n(-c2ccc(Cl)c(Cl)c2)c1=O (centres undefined),1.39% (inactive)
10,Cc1ccc(C(=O)OCC(=O)NC(=O)Cc2ccccc2)c(O)c1,-0.03% (inactive)
11,CCC1C(=O)c2ccccc2N(C)C1=O (centres undefined),34.5% (active)
12,COc1ccc(CC(N)c2csc(NC(=O)Nc3ccc(C(C)C)cc3)n2)cc1 (centres undefined),-1.36% (inactive)
13,C=CCn1c(-c2ccc(Cl)cc2)ccc(C#N)c1=O,1.41% (inactive)
14,CC(C(=O)N1CCN(c2ccccc2F)CC1)c1ccc([N+](=O)[O-])cc1 (centres undefined),-0.87% (inactive)
15,O=C(Nc1ccc(F)c([N+](=O)[O-])c1)C1CC(=O)N(Cc2ccccc2)C1 (centres undefined),-0.61% (inactive)
16,O=c1oc2ccccc2cc1-c1cn(-c2ccccc2)c(=S)[nH]1,40.4% (active)
17,O=c1c2ccccc2nc(-c2ccccc2)n1-c1ccccn1,-4.31% (inactive)
18,CCC1CCCCN1C(=O)CSc1nc2c(c(=O)n1C)SC(C)C2 (centres undefined),-1.89% (inactive)
19,CC(NCCc1ccc(S(N)(=O)=O)cc1)C(=O)NCc1ccccc1 (centres undefined),0.46% (inactive)
20,Cc1ccc(Cn2c(=N)c(S(=O)(=O)c3ccc(C)cc3)cc3c(=O)n4ccccc4nc32)cc1,3.69% (inactive)
21,COCC1CCCN(Cc2cn[nH]c2-c2cc3ccccc3o2)C1 (centres undefined),0.03% (inactive)
22,CCOc1ccc(N(CC(=O)Nc2ccccc2F)S(=O)(=O)c2c(C)[nH]c(=O)[nH]c2=O)cc1,0.28% (inactive)
23,CCCC1OC23CCCCC2C(C#N)(C#N)C1(C#N)C(=N)O3 (centres undefined),48.2% (active)
24,Cc1cc(C(=O)N2CCN(c3ccccn3)CC2)c(C)o1,9.35% (inactive)
25,O=C1OCCN1C(=O)[C@H]1[C@H](c2ccccc2)C(c2ccc(F)cc2)=NN1c1ccccc1,11% (inactive)

row,Compound,inhibition
1,COc1ccc(-c2cc(C)nc3nc(N)nn23)cc1,124% (active)
2,COc1ccc(C=C(C#N)C#N)c(CSc2ccccn2)c1,1.22% (inactive)
3,NC(=O)C1CCN(C(=O)COc2ccc3c4c(c(=O)oc3c2)CCC4)CC1,30.9% (active)
4,O=C1NC(=O)C(c2ccc(Cl)cc2)N1 (centres undefined),3.68% (inactive)
5,CC=CCn1c(SCCCc2ccccc2)nc2c1c(=O)[nH]c(=O)n2C,4.11% (inactive)
6,O=C(COc1ccc(Cl)cc1)Nc1ccc2oc(=O)ccc2c1,2.76% (inactive)
7,CN=C1C=C/C(=N/N=c2\ccn(O)cc2C)C=C1C,-28.4% (inactive)
8,CC(=O)N1CC(=O)N(CC(=O)Nc2ccc(Br)cc2)C1=S,-0.11% (inactive)
9,COc1ccccc1-c1sc2ccccc2c1C#CC1(O)CCCCC1,6.51% (inactive)
10,CN1C[C@@H](CO)O[C@@H](n2cnc3c(N4CCN(CCO)CC4)ncnc32)C1,-1.44% (inactive)
11,Cc1cc(=O)oc2cc(NC(=O)C3CC(=O)N(Cc4ccccc4)C3)ccc12 (centres undefined),68.5% (active)
12,COc1cc2c(cc1OC)CC1(CCCCC1)N=C2,45% (active)
13,CC(C)N(C(=O)CSc1nc(COc2ccccc2)nc2ccccc12)C(C)C,-0.47% (inactive)
14,COc1ccc(C2C(C#N)=C(N)N(c3ncn[nH]3)C3=C2C(=O)CCC3)cc1 (centres undefined),3.59% (inactive)
15,Cc1ccc(Br)c(NS(=O)(=O)c2cccc(C(=O)N3CCNC(=O)C3)c2)c1,-3.11% (inactive)
16,CCCN(CCC)CC(O)COc1ccccc1C(=O)Nc1ccccc1 (centres undefined),0.32% (inactive)
17,Cc1cc(C)cc(Oc2c(C(F)(F)F)oc3cc(OCC(=O)O)ccc3c2=O)c1,-1.51% (inactive)
18,Brc1cnc2ccccc2c1N1CCCCC1,51.2% (active)
19,CC(C)(C)CC(=O)Nc1nc(C(N)Cc2ccc(C(F)(F)F)cc2)cs1 (centres undefined),-1.2% (inactive)
20,CC1CCCN(S(=O)(=O)c2ccc(-c3ccc(=O)[nH]n3)o2)C1 (centres undefined),3.28% (inactive)
21,CC(C)c1nc(N2CCOCC2)c(C#N)c2c1COC(C)(C)C2,48.2% (active)
22,CCOC(=O)N1CCC(c2cc(=O)n(-c3ccccc3)[nH]2)CC1,2.04% (inactive)
23,CN(C(=O)c1cc2c(=O)n3ccccc3nc2s1)C1CCCCC1,94.8% (active)
24,Cc1ccccc1NC(=O)Cn1c(=O)n(CC2CCCO2)c(=O)c2ccccc21 (centres undefined),2.56% (inactive)
